This passage reports sensor-assay potency score (higher = more potent) results from the OligoGym collection.
Note: reference of the scale not given here.

The target in one experiment is NAT9. The experiment can be described thus: pooled miR-30 sensor sort-seq; sequence = guide strand. Particulars: shRNA.
Take ATCCACTCGTGGTACCTGCTGG: the sensor-assay potency score (higher = more potent) was -0.384. ACACTTGTCTGCATCTTCCTGC gave a sensor-assay potency score (higher = more potent) of 0.498. Sequence TGAAGTTTCTGGAACATCCGGA returned a sensor-assay potency score (higher = more potent) of 0.756. Turning to TCAAACGCTGCAGCTCCTCTGA, the sensor-assay potency score (higher = more potent) was -0.784. With TGAAGGTACACTTGTCTGCATC, the sensor-assay potency score (higher = more potent) was -1.11. For the sequence TTCATCCACTCGTGGTACCTGC, the sensor-assay potency score (higher = more potent) was -1.04.

For TAAGGCTTCTCTTCCACGTGGC, the sensor-assay potency score (higher = more potent) was 0.678. On to TAGATCTGTGAGGAAGAGGTTC, for which the sensor-assay potency score (higher = more potent) is -0.334. Take TTGTCTGCATCTTCCTGCCAGC: the sensor-assay potency score (higher = more potent) is -1.08.

Consider TCTGATTTCATCCACTCGTGGT, for which the sensor-assay potency score (higher = more potent) is -0.312. Same read-out and setting: the figure for TACACTTGTCTGCATCTTCCTG is -0.99. Turning to TTGTTCACATGCAGTCTGCTGT, the sensor-assay potency score (higher = more potent) is -0.324.

A further experiment concerns the target NBPF1. Described as above. Particulars: shRNA.
For the sequence TTATGAGGTCTTCGCACTCTTC, the sensor-assay potency score (higher = more potent) was -1.54.

TTTATGAGGTCTTCGCACTCTT showed a sensor-assay potency score (higher = more potent) of 0.0563. For the sequence TTCGTCTCTGCCTTCTCGCTGG, the sensor-assay potency score (higher = more potent) turned out to be 0.0322. As to TTGGTCTTCTTCCTCTTCCTGG, the sensor-assay potency score (higher = more potent) was -0.175. The same measure, in the same setting: the figure for TTTTCTTCGTTGATCTTCTTCC is -0.0891. TAAAATGTTCGTCTCTGCCTTC: the sensor-assay potency score (higher = more potent) is -0.476. The sequence TTGATTTCTAAAATGTTCGTCT came in with a sensor-assay potency score (higher = more potent) of 0.0571. Take TTCGTTGATCTTCTTCCCCTTC: the sensor-assay potency score (higher = more potent) is -0.152. With TCTTCGTTGATCTTCTTCCCCT, the sensor-assay potency score (higher = more potent) is -0.277.
